Source: PubChem
The full list was thinned out, with hits kept by preference.
IL-1B inflam inh – blocks inflammasome-driven IL-1 beta release | THP-1 LPS/ATP IL-1B secretion, AlphaLISA, 16 h; stronger effect = lower value | activity change, % at 57.5 µM | 4.7% of 360,000 active | AID 743279; in the data active = activity change below about -50%; inconclusive = mostly about -30% to -49%
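THP-1 cells pretreated 1 hr with compounds (up to 57.5 uM final), then stimulated with LPS (250 ng/mL final) plus ATP (1.25 mM final); secreted IL-1B measured by AlphaLISA after 16 hr, decreased signal indicating inhibition.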
HT1080 IDH1KD tx – toxicity to HT-1080 IDH1 knockdown cells (counter line); HT-1080 IDH1 knockdown viability, ATP luminescence, 48 h; Potency, µM (highest dose often 46.1 µM), hits mostly cytotoxic; 2% of 360,000 active
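Knockdown cells (IDH1KD HT-1080) received compounds 2 h after plating at 750 cells/well and were kept 48 h at 37 °C in 5% FBS RPMI. A CellTiter-Glo luminescence read gave % activity for curve fitting.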
DT40 TDP1 no CPT – qHTS for Inhibitors of human tyrosyl-DNA phosphodiesterase 1 (TDP1): qHTS in cells in absence of CPT; DT40 Tdp1-/- hTDP1 cells, no CPT, ATP luminescence, 48 h; Potency, µM (series often up to 46.2 µM), most hits filed as inhibitors; 15% of 420,000 active; also: nearly all actives have a fitted effect of over 55% in size
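Stably hTDP1-transfected Tdp1-null chicken DT40 cells were treated with library compounds minus camptothecin and grown for at least 48 hr at 37 °C, after which cellular ATP was quantified by luminescence.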
HT1080-NT tox – kills 2HG-producing HT-1080-NT fibrosarcoma cells; HT-1080-NT fibrosarcoma viability, CellTiter-Glo ATP luminescence, 48 h; Potency, µM (highest dose often 46.1 µM), actives largely listed as cytotoxic; 1.6% of 360,000 active; AID 686970;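 also: NT is the 2HG producing partner of a matched IDH1 knockdown line; nearly all actives have a fitted effect of over 55% in size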
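Toxicity toward the 2HG-producing NT line was scored as %Activity, normalised to DMSO and no-cell wells, from CellTiter-Glo luminescence after 48 hours' treatment.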
TDP1 cell CPT – DT40-hTDP1 cell growth loss with CPT; 12% of 420,000 active; chicken DT40 Tdp1-/-;hTDP1 cells + 20 nM CPT, ATP luminescence, 48 h; Potency, µM (titrated, usually from 46.2 µM), usual class: inhibitors; AID 686979; also: nearly all actives have a fitted effect of over 55% in size
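Chicken DT40 Tdp1-/- cells complemented with human TDP1, 400 cells/well, exposed to compounds plus 20 nM camptothecin for at least 48 h at 37 C; viability read as ATP content by CellTiter-Glo luminescence.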
12-LOX inh – ALOX12 (human) lipoxygenase inhibition; P18054; purified 12hLO, xylenol orange hydroperoxide absorbance; Potency, µM (titrated, usually from 108 µM), usual class: inhibitors; 1.1% of 580,000 active
Target sequence (P18054 whole entry, looked up): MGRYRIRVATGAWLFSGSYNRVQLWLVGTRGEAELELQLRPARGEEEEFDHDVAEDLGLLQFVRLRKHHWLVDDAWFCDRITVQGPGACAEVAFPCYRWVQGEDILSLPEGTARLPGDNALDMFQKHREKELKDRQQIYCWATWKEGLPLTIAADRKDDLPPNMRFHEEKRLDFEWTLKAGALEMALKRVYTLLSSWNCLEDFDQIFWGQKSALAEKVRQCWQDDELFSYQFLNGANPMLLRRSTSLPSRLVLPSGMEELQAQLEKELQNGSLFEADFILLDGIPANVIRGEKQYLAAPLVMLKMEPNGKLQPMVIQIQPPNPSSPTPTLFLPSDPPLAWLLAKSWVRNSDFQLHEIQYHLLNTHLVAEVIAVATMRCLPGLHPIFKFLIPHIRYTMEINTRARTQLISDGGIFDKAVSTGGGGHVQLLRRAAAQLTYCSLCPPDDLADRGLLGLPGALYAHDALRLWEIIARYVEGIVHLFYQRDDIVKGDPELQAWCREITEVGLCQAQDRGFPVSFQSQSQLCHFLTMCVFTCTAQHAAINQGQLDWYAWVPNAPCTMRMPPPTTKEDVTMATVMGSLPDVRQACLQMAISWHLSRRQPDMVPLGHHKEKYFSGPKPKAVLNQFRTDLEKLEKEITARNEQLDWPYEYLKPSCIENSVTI
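Hydroperoxide product was detected by ferrous iron/xylenol orange as the 573 to 405 nm absorbance ratio. Arachidonic acid at 40 uM (final) was turned over for 30 min at room temperature by 150 nM human 12hLO, pH 7.0 Hepes buffer, after 15 min compound preincubation.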
Hits are given with their value; i = inactive; ? = inconclusive; nt = no result shown; [ ] = another dose, or the depositor's remark. Unless noted, calls follow the shape of the dose curve; as a rule, active = well fitted curve in the direction sought with a large enough effect; inconclusive = small, poorly fitted or top-dose-only effect, or another doubt; inactive = no such curve, though single readings can be large; an effect the other way counts as inactive or inconclusive.

SMILES	IL-1B inflam inh	HT1080 IDH1KD tx	DT40 TDP1 no CPT	HT1080-NT tox	TDP1 cell CPT	12-LOX inh
COc1cc(NC(=O)n2ncc3cc(Cl)ccc32)cc(OC)c1OC	nt	nt	nt	nt	nt	i
O=C(NC(c1ccccc1)c1ccccc1)c1ccc(Br)o1	i	i	?	i	?	i
CCc1nnc2n1N(C(C)=O)C(c1ccc(C(C)(C)C)cc1)=C(C(C)=O)S2	nt	nt	11.6µM	nt	8.2µM	i
CC(C)=CC1C(C(=O)Nc2ccccc2OC(F)(F)F)C1(C)C (centres undefined)	nt	nt	nt	nt	nt	i
CCOc1ccc(C(=O)NCCn2cc(SCC(=O)Nc3ccc4c(c3)OCCO4)c3ccccc32)cc1	nt	nt	?	nt	?	i
O=C(Nc1ccc(N2CCN(c3ncccc3C(F)(F)F)CC2)nc1)c1cccs1	-100.5	20.6µM	20.6µM	18.4µM	18.4µM	i
CCCCCCCCCC[n+]1cccc(Br)c1	nt	nt	5µM	nt	1.4µM	nt
CC1=NN(c2ccccc2)C(=O)/C1=C\C=C1\N(C)c2ccccc2C1(C)C	i	i	23.1µM	i	?	i
COCC1CN(C)CC12CCN(S(=O)(=O)c1ccc(C#N)cc1)CC2 (centres undefined)	nt	nt	nt	nt	nt	i
NC(=O)c1ccsc1NC(=O)CSc1n[nH]c(N)n1	i	i	i	i	i	i
CCC(CC)C(C(=O)NCc1ccccc1)N1CCN(c2cccc(C)c2C)CC1 (centres undefined)	i	i	5.8µM	i	6.5µM	i
O=C(Nc1cccc(O)c1)c1cc(=O)[nH]c2ccccc12	nt	nt	nt	nt	nt	i
O=C(NCCc1c[nH]c2ccccc12)c1ccccc1OC(F)F	nt	nt	nt	nt	nt	i
Cc1ccc(-c2csc(/C=C/c3cccc(C(F)(F)F)c3)n2)cc1	nt	nt	nt	nt	nt	i
CCOC(=O)N1CCC(N(C(=O)Nc2ccc(Cl)c(Cl)c2)C(C)CC)CC1 (centres undefined)	-85	i	10µM	?	23µM	i
Cc1ccc(C)c(N2CCN(C(=O)c3ccc4nc(-c5ccco5)c(-c5ccco5)nc4c3)CC2)c1	?	?	23µM	?	?	?
COc1ccc(/C=C/C(=O)c2ccc[nH]2)cc1OC	-62.8	i	?	i	i	?
CCc1nn(CCCC(=O)NCc2ccc(OC(C)C)cc2)c(=O)c2cc3occc3n12	i	10µM	12µM	12µM	?	i
Cn1c(=O)c2c(SCC(=O)NCc3ccco3)nc(-c3ccccc3Cl)nc2n(C)c1=O	i	i	23µM	i	?	?
COc1cc(Cl)c(NS(=O)(=O)c2ccc3c(c2)CC(C)N3C(=O)C2CCC2)c(OC)c1 (centres undefined)	nt	nt	5.8µM	nt	6.5µM	i
Cc1cc(=O)oc2cc(NC(=O)Cc3cccc(F)c3)ccc12	nt	nt	nt	nt	nt	i
CCOC(=O)CSC1=C(C#N)C(c2ccc3c(c2)OCO3)CC(=O)N1 (centres undefined)	i	9.2µM	21µM	16µM	?	i
O=C(CN(c1ccccc1)S(=O)(=O)c1ccccc1)Nc1ccccc1C(=O)NCc1ccco1	i	i	16µM	i	?	i
Cc1ccc(C(=O)NCC(=O)N2CCN(c3ccccn3)CC2)cc1	nt	nt	nt	nt	nt	i
CCN(CC)S(=O)(=O)c1ccc(N2CCOCC2)c(NC(=O)CNCCc2ccccc2)c1	i	i	18µM	i	18µM	?
SMILES	IL-1B inflam inh	HT1080 IDH1KD tx	DT40 TDP1 no CPT	HT1080-NT tox	TDP1 cell CPT	12-LOX inh
COc1ccc2[nH]cc(CCNC(=O)c3ccccc3Cl)c2c1	i	i	i	i	i	i
CC(=O)c1c(C)[nH]c(C(=O)COC(=O)C2(C)CC2(Cl)Cl)c1C (centres undefined)	i	i	21µM	i	18µM	i
S=C(NCCSCc1ccc(Cl)cc1)Nc1ccccc1	?	i	?	i	?	44.7µM
COCCNc1nc(NCCN2CCNC2=O)c2sc(-c3ccccc3)cc2n1	nt	i	20.6µM	?	25.9µM	?
CC1CN(C(=O)c2cccc(S(=O)(=O)N3CCN(c4ccccc4)CC3)c2)CC(C)O1 (centres undefined)	i	i	?	i	15µM	i
CC(C)c1ccc(S(=O)(=O)N2CCC3(CCCNC3)C2)cc1 (centres undefined)	nt	nt	nt	nt	nt	i
CC(C)(C)c1nnc2sc(SCC(=O)NCc3ccco3)nn2c1=O	i	i	i	i	i	i
Cc1ccc(OCC(=O)Nc2ccc3nc(Nc4cccc(Cl)c4)cc(C)c3c2)cc1	nt	nt	i	nt	i	i
Cc1[nH]c(-c2ccco2)nc1C(=O)O	i	i	i	i	i	?
CCOc1ccc(NC(=O)Nc2ccc3nccnc3c2)cc1	i	i	15µM	i	?	i
Cc1cc(C)c(NC(=O)Cn2cnc3c2c(=O)n(C)c(=O)n3C)c(Cl)c1	nt	nt	nt	nt	nt	i
COc1ccc(-c2n[nH]c3c2CC(=O)N(Cc2ccccn2)C3)cn1	nt	nt	nt	nt	nt	i
COc1ccc(N2CCN(C(=O)c3ccc(Cl)c(S(=O)(=O)N4CCCC4)c3)CC2)cc1	i	i	?	i	?	?
CCn1c(=O)cc(SCC(=O)N2CCN(c3cc(C)ccc3C)CC2)c2ccccc21	nt	nt	?	nt	16µM	i
COc1ccccc1CCN1CCC(CN(C)C(=O)CCc2ccccc2Cl)CC1	nt	nt	nt	nt	nt	i
NC(COCc1ccccc1)c1csc(Nc2cc(NCCCO)ncn2)n1 (centres undefined)	i	i	?	i	?	i
Cc1nn(-c2ccc(C(=O)OC(C)C)cc2)c(C)c1[N+](=O)[O-]	i	i	26µM	i	i	i
O=C(Cc1cccs1)Nc1nc2c(s1)CCCC2	i	1.12µM	?	?	?	i
COc1cc(N=Nc2c(O)c3ccccc3[nH]c2=O)c(OC)cc1N=Nc1ccccc1	i	i	13µM	i	?	nt
C#CCN(C[C@H]1[C@H](OC(=O)NC2CC2)[C@H](OC(=O)NC2CC2)C[C@@H](C(=O)OC)[C@H]1C(=O)OC)S(=O)(=O)c1ccc(C)cc1	i	i	?	i	i	i
Cc1ccc(CSc2nc3ccccc3c(=O)n2C)cc1	i	i	?	i	?	i
CNC(=O)c1cc(C(=O)c2ccc(F)cc2Cl)c[nH]1	i	i	i	i	i	i
COc1ccc(CCC2CCN(C(=O)C3CCN(S(=O)(=O)c4ccccc4C#N)CC3)CC2)cc1	nt	nt	nt	nt	nt	i
COc1ccccc1NC(=O)C1CCN(S(=O)(=O)c2ccc3c(c2)CC(C)N3C(C)=O)CC1 (centres undefined)	i	i	?	i	?	i
Cn1c(=O)n(C)c2cc([N+](=O)[O-])c(N3CCN(S(=O)(=O)c4ccc5ccccc5c4)CC3)cc21	?	i[9.24 µM]	?	i	16.4µM	i
CC1CCN(c2ccc(-c3noc(-c4cc5ccccc5oc4=O)n3)cc2)CC1	nt	nt	nt	nt	nt	i
